# The campaign covered roughly 5,500 compounds. About 2,000 (36%) were called active. Inconclusive results (about 18%) are left out. The list shows a part of the results. Values without a mark were called inactive. No stated cut-off is given here; in the data, active means normalized growth mostly below about 0.91 (no sharp cut-off); inconclusive means no clear call, values can overlap the other calls; inactive means mostly above about 0.92.
# Experiment: chemical genetic growth profiling, strain panel (AID 1159580);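 further: tested at 20 µM; growth read once vehicle control cultures reached saturation at 30 °C; 1 = growth at the plate median or of vehicle wells; lower values mean less growth of the strain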
# Conditions: growth OD
# [1] = S. cerevisiae deletion strains, locus YAL013W, strain DEP1, hits give low values
# [2] = S. cerevisiae deletion strains, locus YDR150W, strain NUM1, hits give low values
# [3] = S. cerevisiae deletion strains, locus YGR229C, strain SMI1, hits give low values
# [4] = S. cerevisiae deletion strains, locus YHR030C, strain SLT2, hits give low values
# [5] = S. cerevisiae deletion strains, locus YJR075W, strain HOC1, hits give low values
# [6] = S. cerevisiae deletion strains, locus YNL322C, strain KRE1, hits give low values
# [7] = S. cerevisiae deletion strains, locus YPL055C, strain LGE1, hits give low values
# [8] = S. cerevisiae deletion strains, locus YPL241C, strain CIN2, hits give low values
# [9] = S. cerevisiae deletion strains, locus YAL040C, strain CLN3, hits give low values
# [10] = S. cerevisiae deletion strains, locus YCL061C, strain MRC1 (second series), hits give low values
# [11] = S. cerevisiae deletion strains, locus YDR363W, strain ESC2, hits give low values
# [12] = S. cerevisiae deletion strains, locus YER002W, strain NOP16, hits give low values
# [13] = S. cerevisiae deletion strains, locus YMR307W, strain GAS1, hits give low values
# [14] = S. cerevisiae deletion strains, locus YNL128W, strain TEP1, hits give low values
# [15] = S. cerevisiae deletion strains, locus YNL175C, strain NOP13, hits give low values
# [16] = S. cerevisiae deletion strains, locus YNL197C, strain WHI3, hits give low values
# [17] = S. cerevisiae deletion strains, locus YNL224C, strain SQS1, hits give low values
# [18] = S. cerevisiae deletion strains, locus YOR083W, strain WHI5 (second series), hits give low values
# [19] = S. cerevisiae deletion strains, locus YHR079C, strain IRE1, hits give low values
# [20] = S. cerevisiae deletion strains, locus YJL095W, strain BCK1, hits give low values
# [21] = S. cerevisiae deletion strains, locus YJR066W, strain TOR1, hits give low values
# [22] = S. cerevisiae deletion strains, locus YLR113W, strain HOG1, hits give low values
# [23] = S. cerevisiae deletion strains, locus YNL183C, strain NPR1, hits give low values
# [24] = S. cerevisiae deletion strains, locus YOR231W, strain MKK1, hits give low values
# [25] = S. cerevisiae deletion strains, locus YPL256C, strain CLN2, hits give low values
smiles,measurement,setting,value
CCOC(=O)c1cnc2cc(C)nn2c1C,normalized growth,[1],0.994
same,normalized growth,"S. cerevisiae deletion strains, locus YBR229C, strain ROT2, hits give low values",0.994
same,normalized growth,"S. cerevisiae deletion strains, locus YCL061C, strain MRC1, hits give low values",0.999
same,normalized growth,"S. cerevisiae deletion strains, locus YDL101C, strain DUN1, hits give low values",0.997
same,normalized growth,[2],0.964
same,normalized growth,"S. cerevisiae deletion strains, locus YEL061C, strain CIN8, hits give low values",0.997
same,normalized growth,"S. cerevisiae deletion strains, locus YGR078C, strain PAC10, hits give low values",1
same,normalized growth,[3],0.983
same,normalized growth,[4],0.986
same,normalized growth,"S. cerevisiae deletion strains, locus YHR087W, strain rtc3, hits give low values",1.01
same,normalized growth,"S. cerevisiae deletion strains, locus YJL187C, strain SWE1, hits give low values",1.01
same,normalized growth,"S. cerevisiae deletion strains, locus YJR043C, strain POL32, hits give low values",1.01
same,normalized growth,[5],0.998
same,normalized growth,"S. cerevisiae deletion strains, locus YKL190W, strain CNB1, hits give low values",0.992
same,normalized growth,"S. cerevisiae deletion strains, locus YLR039C, strain RIC1, hits give low values",0.987
same,normalized growth,"S. cerevisiae deletion strains, locus YLR058C, strain SHM2 (second series), hits give low values",1
same,normalized growth,"S. cerevisiae deletion strains, locus YLR085C, strain ARP6, hits give low values",0.944
same,normalized growth,"S. cerevisiae deletion strains, locus YLR262C, strain YPT6, hits give low values",0.99
same,normalized growth,"S. cerevisiae deletion strains, locus YML094W, strain GIM5, hits give low values",0.953
same,normalized growth,"S. cerevisiae deletion strains, locus YMR219W, strain ESC1, hits give low values",0.991
same,normalized growth,"S. cerevisiae deletion strains, locus YMR263W, strain SAP30, hits give low values",1
same,normalized growth,"S. cerevisiae deletion strains, locus YNL298W, strain CLA4 (second series), hits give low values",0.996
same,normalized growth,[6],0.994
same,normalized growth,"S. cerevisiae deletion strains, locus YNR030W, strain Alg12, hits give low values",0.981
same,normalized growth,"S. cerevisiae deletion strains, locus YOL006C, strain TOP1, hits give low values",0.965
same,normalized growth,[7],0.909
same,normalized growth,[8],0.956
same,normalized growth,"S. cerevisiae deletion strains, locus YPR135W, strain CTF4, hits give low values",1.01
same,normalized growth,"S. cerevisiae strains, strain wild type, hits give low values",0.991
CCCCNc1c(C(=O)OCC)c(C)nc2c1cnn2CC,normalized growth,[9],0.933
same,normalized growth,[10],0.998
same,normalized growth,[2],0.999
same,normalized growth,[11],1.01
same,normalized growth,[12],0.998
same,normalized growth,[3],1.01
same,normalized growth,[5],1.01
same,normalized growth,[13],0.998
same,normalized growth,[14],0.959
same,normalized growth,[15],0.941
same,normalized growth,[16],0.947
same,normalized growth,[17],0.951
same,normalized growth,[6],1
same,normalized growth,[18],0.845 (active)
same,normalized growth,[7],1.01
same,normalized growth,[8],0.993
CCOC(=O)c1cnc2c(cnn2CC)c1NN=C(C)C,normalized growth,[1],0.918
same,normalized growth,[9],1.01
same,normalized growth,[10],0.943 (active)
same,normalized growth,[11],0.918
same,normalized growth,[12],0.959
same,normalized growth,[3],0.76 (active)
same,normalized growth,[13],0.856 (active)
same,normalized growth,"S. cerevisiae deletion strains, locus YNL153C, strain GIM3, hits give low values",0.909
same,normalized growth,[15],0.961
same,normalized growth,[16],0.976
same,normalized growth,[17],0.97
same,normalized growth,[18],0.844 (active)
same,normalized growth,[7],0.966
same,normalized growth,[8],0.964
CCN(CC)CC#CCOC(=O)C(O)(c1ccccc1)C1CCCCC1 (stereo not drawn),normalized growth,[1],1
same,normalized growth,[9],1
same,normalized growth,[10],1
same,normalized growth,[2],1
same,normalized growth,[11],1.01
same,normalized growth,[12],1.06
same,normalized growth,[4],0.985
same,normalized growth,[19],0.996
same,normalized growth,[20],1.05
same,normalized growth,[21],0.927
same,normalized growth,[22],1.04
same,normalized growth,[14],1.11 [resistant] (active)
same,normalized growth,[15],1.06
same,normalized growth,[23],0.96
same,normalized growth,[16],1.05
same,normalized growth,[17],1.02
same,normalized growth,[18],0.998
same,normalized growth,[24],0.989
same,normalized growth,[7],1
same,normalized growth,[8],1
same,normalized growth,[25],1
CC[N+](C)(CC)CCOC(=O)C(O)(c1ccccc1)C1CCCCC1 (stereo not drawn),normalized growth,[4],0.989
same,normalized growth,[19],1
same,normalized growth,[20],0.982
same,normalized growth,[21],0.901
same,normalized growth,[22],1.03
same,normalized growth,[23],0.913
same,normalized growth,[24],0.988
same,normalized growth,[25],0.989

# Source: PubChem BioAssay AID1159580 (chemical genetic matrix, 2015)
